Screening data: PubChem BioAssay, National Center for Advancing Translational Sciences (NCATS)
A selection: hits, their analogues and other compounds. The true share with any hit is near 1.6%.
ALOX12 inh: ALOX12 (human) lipoxygenase inhibition; P18054; purified 12hLO, xylenol orange hydroperoxide absorbance; Potency, µM (series often up to 108 µM), for the others: at the top dose activity change, negative = inhibition, usual class: inhibitors; actives 1.1% (n = 580,000); AID 1671190; also: % is scaled to controls: 0 for no effect and ±100 for the full control effect
Target sequence (P18054 whole entry, looked up): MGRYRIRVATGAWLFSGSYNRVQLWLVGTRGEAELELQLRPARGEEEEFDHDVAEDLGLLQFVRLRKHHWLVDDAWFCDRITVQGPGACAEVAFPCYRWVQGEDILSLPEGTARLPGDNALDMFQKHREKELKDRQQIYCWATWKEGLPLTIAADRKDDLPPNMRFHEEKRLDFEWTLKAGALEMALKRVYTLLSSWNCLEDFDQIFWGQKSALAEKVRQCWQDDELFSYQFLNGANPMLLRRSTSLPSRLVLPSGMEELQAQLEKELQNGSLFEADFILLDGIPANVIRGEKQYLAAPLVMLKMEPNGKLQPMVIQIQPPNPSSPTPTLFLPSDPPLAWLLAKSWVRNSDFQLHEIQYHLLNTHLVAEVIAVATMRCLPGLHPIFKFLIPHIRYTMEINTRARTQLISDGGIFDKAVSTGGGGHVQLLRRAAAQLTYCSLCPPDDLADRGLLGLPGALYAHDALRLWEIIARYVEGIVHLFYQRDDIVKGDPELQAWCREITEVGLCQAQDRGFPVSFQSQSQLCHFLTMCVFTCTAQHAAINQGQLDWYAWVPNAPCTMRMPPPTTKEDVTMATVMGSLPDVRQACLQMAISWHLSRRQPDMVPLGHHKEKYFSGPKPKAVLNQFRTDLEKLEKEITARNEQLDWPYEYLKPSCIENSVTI
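Purified human 12hLO (150 nM final) in 25 mM Hepes, 0.01% Triton X-100, pH 7.0 was preincubated 15 min at room temperature with compound. Then 40 uM arachidonic acid was added, 30 min. Hydroperoxide was read by Fe-XO absorbance ratio 573/405 nm.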
Mito fusion act: inhibitors of mitochondrial division or activators of mitochondrial fusion. S. cerevisiae fusion-defective mutant growth rescue, CellTiterGlo 48 h. Potency, µM (doses to about 46.1 µM), for the others: top-dose growth rescue (activation), most hits filed as activators. actives 0.23% (n = 320,000). AID 485298; also: % of control where 0% means no effect; nearly all actives have a fitted effect of over 45% in size
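Growth-rescue viability read-out: after 48 h at the non-permissive 37C in glycerol/ethanol YPEG, yeast mitochondrial fusion mutants are measured by CellTiterGlo luminescence; compounds (23 nl pinned per well) restoring growth score as division inhibitors or fusion activators.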
gsp antagonist: gsp mutant antagonism; gsp-mutant cells, cAMP HTRF, 30 min; Potency, µM (highest dose often 76.9 µM), inactives show at the highest dose activity change, negative = inhibition, usual class: inhibitors; actives 0.4% (n = 340,000); AID 624288; calls by dose curve; cell line not stated here;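 also: intracellular cAMP measured with PDE inhibitor Ro 20-1724 present during compound exposure; % is scaled to controls: 0 for no effect and ±100 for the full control effect; nearly all actives have a fitted effect of over 65% in size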
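G418-selected cells were plated in DMEM/10% FBS for 16-24 h at 37C, then treated with compounds plus the PDE inhibitor […] (300 uM solution added) for 30 min at 37C. Intracellular cAMP was measured by HTRF after 30 min lysis at room temperature.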
FUS yeast rescue: rescues growth of FUS-expressing yeast; actives 0.24% (n = 390,000); Potency, µM (top dose mostly 76.6 µM), actives largely listed as activators; S. cerevisiae FUS-expressing, growth rescue, OD600, 24 h;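 also: plate controls were DMSO vehicle for no effect and reference control for full effect; nearly all actives have a fitted effect of over 55% in size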
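S. cerevisiae expressing FUS from galactose induction served as the toxicity model. Growth after 24hr at 30C, read as absorbance at 600 nm, indicates suppression of toxicity; compounds dosed at several concentrations.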
gsp ag: agonists of gsp mutant (McCune-Albright syndrome); gsp mutant cells, cAMP HTRF, 30 min; Potency, µM (top dose mostly 76.9 µM), for inactives: top-dose activation (cAMP increase), most hits filed as activators; actives 0.13% (n = 340,000); AID 624287; active = well fitted activation curve with a large enough effect; inconclusive = small, poorly fitted or top-dose-only effect, or another doubt; inactive = no such curve, though single readings can be large or run the other way; cell line not stated here;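 also: phosphodiesterase inhibitor Ro 20-1724 added with compounds to block cAMP breakdown; nearly all actives have a fitted effect of over 60% in size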
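Cells in DMEM/10% FBS with G418 were pretreated with compounds in DMSO plus […] (300 uM stock) for 30 min at 37C. cAMP was measured by HTRF (cAMP-d2 plus anti-cAMP antibody-K) after 30 min at room temperature.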
Numbers without * were called inactive; i = inactive; ? = inconclusive; . = no result given; ! = not active in a repeat; [ ] = another dose, or the depositor's remark. Unless noted, calls follow the shape of the dose curve; as a rule, active = well fitted curve in the direction sought with a large enough effect; inconclusive = small, poorly fitted or top-dose-only effect, or another doubt; inactive = no such curve, though single readings can be large; an effect the other way counts as inactive or inconclusive. Potency is read from the fitted curve at half-maximal effect.

SMILES	ALOX12 inh	Mito fusion act	gsp antagonist	FUS yeast rescue	gsp ag
O=C(CSc1nc2ccc(NC(=O)c3ccc(Cl)cc3)cc2s1)NC1CCCCC1	21.8%	.	.	.	.
COc1ccc(NC(=O)Nc2cccc3c2O[C@H](CN(C)S(=O)(=O)c2ccc(F)cc2)[C@@H](C)CN([C@H](C)CO)C3=O)cc1	2.7%	.	-11.3%	i	.
N#Cc1nc(/C=C/c2ccc(Cl)cc2)oc1N1CCN(C(=O)c2ccco2)CC1	-22.7%	.	.	.	.
O=C(CSc1nccn1-c1cccc(C(F)(F)F)c1)Nc1ccc2c(c1)OCO2	6.2%	.	.	.	.
Cc1c(Cl)cccc1NC(=O)c1nc2ccccc2nc1N1CCCC1	-2.6%	.	.	.	.
S=c1sc2c(s1)SCCCS2	31.6µM*	.	.	.	.
CC(=O)c1cc2c(ccc3ccccc32)o1	31.6µM*	.	.	.	.
N#Cc1c(-c2ccccc2)cc2nc3ccccc3n2c1N	-8.8%	8.6%	1.5%	i	12.8%
c1ccc(CSC2=NCCCN2)cc1	?	-3.7%	-0.6%	i	-2.4%
NC(=S)NNc1ccc(Cl)c(Cl)c1	15.8µM*	-1.2%	3.3%	i	6.7%
CCOC(=O)C1=C(NC(=S)NC(=O)c2ccccc2)c2ccccc2CC1(C)CC (configuration not stated)	15.8µM*	0.1%	-7.3%	i	11.3%
CC(=O)Nc1ccc(-c2csc(NC(C)C)n2)c(F)c1	-49.3%	.	.	.	.
CC(C)Cn1c(N)c(C(=O)COC(=O)/C=C/c2ccccc2)c(=O)n(C)c1=O	-22.8%	4.2%	35.5µM*	i	4.2%[15.4 µM]
C#CCNC(=O)C[C@H]1C(=O)N(Cc2ccc(OC)cc2)C2=CCCC[C@@]21C(=O)OCC	.	.	.	i	.
CC(CO)Nc1ncnc2c1CN(C1CCCNC1)C(=O)CN2C (configuration not stated)	-25.0%[6.33 µM]	.	.	.	.
O=C(CCc1ncc(-c2ccccc2)o1)N1CCN(C(=O)C2CC2)CC1	5.9%	.	.	.	.
COC(=O)N/N=C/c1ccc(-c2cc(Cl)cc(Cl)c2)o1	-12.7%	27.5%	-26.0%	.	6.2%
FC(F)(F)c1ccc2nc([C@H]3CCN(Cc4ccc(Cl)cc4)C3)[nH]c2c1	31.6µM*	.	.	.	.
CCN(C(=O)COC(=O)c1c2c(nc3ccccc13)/C(=C/c1ccccc1)CC(C)C2)C1CCS(=O)(=O)C1 (configuration not stated)	?	20µM*	-2.9%	.	3.3%
O=c1c(N2CCc3ccccc3C2)csc2ccc(Br)cc12	39.8µM*	.	.	i	.
Cc1ccnc(NS(=O)(=O)c2ccc(N3C(=O)c4ccccc4C3=O)cc2)n1	9.4%	-0.2%	8.8%	.	25.1µM*
COc1ccc2oc(=O)c(/C(C)=N/Nc3ccccc3)cc2c1	31.6µM*	9.7%	-0.3%	i	5.3%
CN1c2cc(C(=O)Nc3ccc(OC(F)(F)F)cc3)ccc2C(=O)N2CCCCC21 (configuration not stated)	27.9%	.	.	.	.
CC(=O)c1ccc2c(c1)C1C=CCC1C(c1ccncc1)N2 (configuration not stated)	?	-2.7%	-11.2%	.	-0.4%
CC(C)C(=O)NC(NC(=O)C(C)C)c1cc(Br)ccc1F	-2.1%	.	.	.	.
SMILES	ALOX12 inh	Mito fusion act	gsp antagonist	FUS yeast rescue	gsp ag
CC(=O)c1c(NC(=O)c2ccccc2)[nH]c(-c2ccccc2)nc1=S	39.8µM*	9.2%	-19.1%	i	0.0%
CCC(=O)Nc1cccc(C(C)C)c1	10.4%	.	.	.	.
C/C=C/Cn1c(SCC(=O)Nc2ccccc2)nc2c1c(=O)[nH]c(=O)n2C	-13.7%	.	.	.	.
COc1cccc(C(=O)N2CCC3(CC2)CCN(CCc2ccccc2)c2ccccc2O3)c1	-12.5%	.	.	.	.
O=C(O)C(c1c[nH]c2cc(F)ccc12)N1CCN(Cc2cccc3ccccc23)CC1 (configuration not stated)	39.8µM*	.	.	.	.
CC(=O)Oc1c(I)cc(I)cc1C(=O)Nc1ccc(Cl)cc1	135.0%	-26.0%	35.5µM*	i	6.6%[15.4 µM]
O=C1[C@H]2CC[C@H](CN(Cc3ccc(-n4ccnc4)cc3)C2)N1CC1CCC1	74.1%	.	.	.	.
Cc1ccc(-c2cc(Nc3cccc(C)c3)nc(C)n2)cc1	50.1µM*	.	.	.	.
Cc1ccc(SCCN2CCN(C)CC2)cc1	39.8µM*	-0.3%	6.4%	i	-35.3%
Cc1cc(C)c2c(=O)n(CC(=O)Nc3ccc(Br)c(C)c3)sc2n1	-106.5%	-25.0%	-15.3%	i	-18.2%
CN(CCC#N)c1ccc(/C=N/NC(N)=S)cc1	17.8µM*	.	.	.	.
O[C@@H]1CO[C@H]2[C@@H]1OC[C@@H]2n1nnnc1SC1CCCC1	63.1µM*	.	.	.	.
CC(C)CCC(CCNCc1ccco1)c1ccco1 (configuration not stated)	0.447µM*	.	.	.	.
